Experimental data from PMC5540273 (PLoS ONE, 2017).

Columns and labels:
Conditions in all cases: concentration: 1 μM, replicates: in singlicate; n = 1
EPHA4 = system: EPHA4
EPHA5 = system: EPHA5
EPHA6 = system: EPHA6
EPHA7 = system: EPHA7
EPHA8 = system: EPHA8
EPHB1 = system: EPHB1
EPHB2 = system: EPHB2
EPHB3 = system: EPHB3
EPHB4 = system: EPHB4
EPHB6 = system: EPHB6
ERBB2 = system: ERBB2
ERBB3 = system: ERBB3
ERBB4 = system: ERBB4
ERK1 = system: T1, ERK1
T1 construct: gene MAPK3

ERK2 = system: T2, ERK2
T2 construct: gene MAPK1

ERK3 = system: T3, ERK3
T3 construct: gene MAPK6

ERK4 = system: T4, ERK4
T4 construct: gene MAPK4

ERK5 = system: T5, ERK5
T5 construct: gene MAPK7

ERK8 = system: T6, ERK8
T6 construct: gene MAPK15

ERN1 = system: ERN1
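Also: KINOMEscan kinase panel screen.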

Compound	%Inh (EPHA4) [%]	%Inh (EPHA5) [%]	%Inh (EPHA6) [%]	%Inh (EPHA7) [%]	%Inh (EPHA8) [%]	%Inh (EPHB1) [%]	%Inh (EPHB2) [%]	%Inh (EPHB3) [%]	%Inh (EPHB4) [%]	%Inh (EPHB6) [%]	%Inh (ERBB2) [%]	%Inh (ERBB3) [%]	%Inh (ERBB4) [%]	%Inh (ERK1) [%]	%Inh (ERK2) [%]	%Inh (ERK3) [%]	%Inh (ERK4) [%]	%Inh (ERK5) [%]	%Inh (ERK8) [%]	%Inh (ERN1) [%]
O=C(Nc1ccc2c(c1)OCO2)NC1CCN(c2ccnc(Nc3ccc(F)cc3)n2)C1 (centres unmarked) [GSK1379724]	6	0	8	0	9	0	5	16	11	35	45	0	44	0	0	17	0	0	7	0
Cc1ccc(-c2cc(-c3c[nH]nc3-c3ccccn3)ccn2)cc1 [GW684088]	7	0	8	10	15	9	0	9	20	7	43	36	0	37	0	3	18	0	0	0
Cn1ccc2ncnc(Oc3cccc(C(=O)Nc4ccccc4)c3)c21	4	16	0	0	0	0	0	0	9	0	18	18	0	0	21	0	4	5	6	29
Cc1cccc(-c2nc(C)cc(Nc3ccncc3)n2)n1 [GSK257997]	2	0	2	7	8	23	0	5	5	0	28	0	30	0	0	19	100	0	0	4
Cl.O=C(Nc1cccc(-c2nn3ncccc3c2-c2ccnc(Nc3cccnc3)n2)c1)c1c(F)cccc1F [GSK312879]	1	0	1	7	27	13	0	0	12	10	95.9	0	93.2	8	0	0	16	0	28	4
COc1cccc(-c2cc(-c3c[nH]nc3-c3ccccn3)ccn2)c1 [GW680338]	2	0	0	0	8	7	16	2	15	0	5	17	0	4	0	16	8	0	0	0
Fc1cccc(COc2nnc(-c3ccc4c(c3)CCO4)o2)c1	0	0	11	14	16	20	0	20	16	0	3	13	0	0	13	0	0	8	0	15
COc1ccc2nc(-c3cccc(C)n3)nc(Nc3ccncc3)c2c1 [GSK204919]	23	0	18	0	9	6	0	14	15	0	0	0	30	2	3	10	15	0	37	0
Nc1nc(-c2nccs2)c(-c2ccnc3ccccc23)s1 [GW693542]	11	0	8	10	17	13	0	10	1	5	36	0	27	6	0	0	18	0	0	0
CC(C)(C)c1ccc(C(=O)Nc2cn3cc(Cl)ccc3n2)cc1	0	0	0	0	0	0	0	0	0	8	14	0	0	0	0	0	0	0	0	0
